ALDH1A1 inh: qHTS Assay for Inhibitors of Aldehyde Dehydrogenase 1 (ALDH1A1); 220,000 compounds, 7.3% hits; Potency, µM (series often up to 75.3 µM), most hits filed as inhibitors; Aldehyde dehydrogenase 1A1 (Homo sapiens), P00352; Purified ALDH1A1, NADH fluorescence, propionaldehyde substrate; active = well fitted inhibition curve with a large enough effect, not every such curve was filed as active; inconclusive = small, poorly fitted or top-dose-only effect, or another doubt; inactive = no such curve, though single readings can be large or run the other way
IMPase Li cell: qHTS Assay for Identifying the Cell-Membrane Permeable IMPase Inhibitors: Potentiation with Lithium; CHO-M1 cells, IP1 TR-FRET (IP-One), carbachol + lithium; Potency, µM (highest dose often 59.4 µM), hits mostly inhibitors; 210,000 compounds, 0.35% hits;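 note: IP1 builds up when IMPase is blocked and the TR-FRET signal falls; nearly all actives have a fitted effect of over 50% in size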
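Readout is a homogeneous TR-FRET IP1 immunoassay (Ex 320, Em 665 and 620), where raised cytosolic IP1 lowers signal. Cells were CHO-M1 treated 30 min at 37C with test compounds plus a little lithium; AC50 values came from Hill-equation fitting.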
IMPase inh: qHTS Assay for Identifying the Cell-Membrane Permeable IMPase Inhibitors. 120,000 tested, under 10 active. inhibition (IP1 accumulation), % at 46.1 µM. AID 901, 2007. CHO-M1 cells, IP1 accumulation, HTRF TR-FRET ratio. Inositol monophosphatase 1 (Rattus norvegicus), P97697; active = well fitted curve in the direction sought with a large enough effect in the signal ratio, not every such curve was filed as active; inconclusive = small, poorly fitted or top-dose-only effect, or a change in a side signal; inactive = no such curve, though single readings can be large or run the other way; the % refers to the signal ratio;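 note: cells stimulated with carbachol in lithium chloride buffer; higher means more IMPase inhibition seen as more IP1 and lower FRET ratio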
Target sequence (P97697 whole entry, looked up): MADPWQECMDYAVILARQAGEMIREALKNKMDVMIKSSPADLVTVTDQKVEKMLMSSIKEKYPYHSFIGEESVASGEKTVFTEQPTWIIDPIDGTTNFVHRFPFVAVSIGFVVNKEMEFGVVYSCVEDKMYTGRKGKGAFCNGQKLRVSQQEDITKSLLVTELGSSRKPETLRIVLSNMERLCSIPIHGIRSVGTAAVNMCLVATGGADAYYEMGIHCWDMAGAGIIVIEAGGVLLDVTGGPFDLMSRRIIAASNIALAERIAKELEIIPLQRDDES
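Cellular IMPase inhibition is scored as a rise in cytosolic IP1, detected by competitive TR-FRET between d2-labelled IP1 and a europium anti-IP1 antibody. M1-expressing CHO cells were stimulated with carbachol for 30 min at 37C, with lithium (50 mM LiCl) present in the buffer.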
HPGD inh: qHTS Assay for Inhibitors of HPGD (15-Hydroxyprostaglandin Dehydrogenase). purified HPGD, NADH fluorescence kinetic, PGE2 substrate. 150,000 compounds, 4.3% hits. Potency, µM, most hits filed as inhibitors. 15-hydroxyprostaglandin dehydrogenase [NAD(+)] (Homo sapiens), P15428; active = well fitted inhibition curve with a large enough effect, not every such curve was filed as active; inconclusive = small, poorly fitted or top-dose-only effect, or another doubt; inactive = no such curve, though single readings can be large or run the other way
Target sequence (P15428 whole entry, looked up): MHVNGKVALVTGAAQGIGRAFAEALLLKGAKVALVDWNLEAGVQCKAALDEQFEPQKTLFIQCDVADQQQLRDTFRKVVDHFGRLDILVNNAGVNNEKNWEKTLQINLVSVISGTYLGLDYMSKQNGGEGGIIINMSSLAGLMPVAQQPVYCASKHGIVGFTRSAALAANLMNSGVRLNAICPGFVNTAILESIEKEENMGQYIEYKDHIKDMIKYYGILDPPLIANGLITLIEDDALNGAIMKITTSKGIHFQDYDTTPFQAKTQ
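NADH formation kinetics: reaction with 30 uM PGE2 and 1 mM NAD+ (final), 20 nM enzyme, Tris-HCl pH 8 with Tween 20, after 15 min compound preincubation at room temperature. Fluorescence change, last versus first of five reads.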
NPSR antag: qHTS Assay for Antagonists of the Neuropeptide S Receptor: cAMP Signal Transduction | Q6W5P4 | CHO-NPSR cells, cAMP TR-FRET, antagonist mode | Potency, µM (doses to about 38.3 µM), hits mostly inhibitors | 220,000 compounds, 1% hits; note: nearly all actives have a fitted effect of over 50% in size
PNC assembly inh: High Content Assay for Compounds that inhibit the Assembly of the Perinucleolar Compartment; PC3M PTB-GFP, PNC prevalence imaging, 16 h; stronger effect = lower value; activity change (PNC), negative = inhibition, % at 10 µM; 140,000 compounds, 3.1% hits;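 active = readout at or below -70, meaning at least 70% loss of cells showing the perinucleolar compartment, a nuclear body marking cancer cells; inconclusive = readout between -30 and a set limit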
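Compounds are pinned in duplicate onto adhered PC3M cells stably expressing GFP-tagged PTB and incubated 16 h at 37 C. Cells are then fixed, nuclei stained with Hoechst, and PNC-positive cells counted.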
Large screens that a line does not name were inactive. Sampled rows, rich in hits. Any-hit rate of the full collection: about 11%. Unless noted, calls come from the whole dose curve; as a rule, active = well fitted curve in the direction sought with a large enough effect; inconclusive = small, poorly fitted or top-dose-only effect, or another doubt; inactive = no such curve, though single readings can be large; an effect the other way counts as inactive or inconclusive.

COc1cc(/C=C2\SC(=Nc3ccccc3)N(CCc3c[nH]c4ccccc34)C2=O)ccc1OC(C)C(=O)O (configuration not stated)	HPGD inh inconclusive, NPSR antag inconclusive, PNC assembly inh inconclusive (no result: IMPase inh)
CN(C)c1ccc(NC(=O)COC(=O)CCC(=O)c2ccc(F)cc2)cc1	ALDH1A1 inh 10µM
O=C(NC(=O)c1ccccc1)OCCN1C(=O)c2ccccc2C1=O	none (no result: IMPase inh, HPGD inh, PNC assembly inh)
CN(C)c1ccc(C2NCCS2)cc1 (configuration not stated)	ALDH1A1 inh 1µM, PNC assembly inh inconclusive
Cc1cc2cc(CNC(=O)c3ccco3)ccc2n1C	none (no result: ALDH1A1 inh, IMPase Li cell, IMPase inh, HPGD inh, PNC assembly inh)
Cc1ccccc1CNCc1cccnc1	none
COc1ccc(OC)c(-n2c(-c3ccc(C)cc3)n[nH]c2=S)c1	ALDH1A1 inh 17.8µM, IMPase inh inconclusive, HPGD inh inconclusive
CC1(C)CC(NC(=O)C23CCC(C)(/C(=N/O)C2)C3(C)C)CC(C)(C)N1 (configuration not stated)	PNC assembly inh -118
CCOc1ccc(S(=O)(=O)Nc2ccccn2)c2ccccc12	ALDH1A1 inh inconclusive, IMPase Li cell inconclusive, HPGD inh inconclusive
O=C(Cn1nnc(-c2ccc(OCc3ccccc3F)cc2)n1)N1CCOCC1	PNC assembly inh -102.3
O=[N+]([O-])c1ccccc1-c1ccc(C(=S)N2CCCCC2)o1	ALDH1A1 inh 22µM (no result: IMPase Li cell, IMPase inh, HPGD inh, PNC assembly inh)
CC(=O)N1CCc2cc(C(=O)CN3CCCN(Cc4ccc(F)cc4)C3)ccc21	ALDH1A1 inh inconclusive
COCC(=O)Nc1ccc(C(C)C)cc1	HPGD inh 17.8µM, PNC assembly inh inconclusive
COC(=O)c1ccc(O)cc1	none (no result: IMPase Li cell, IMPase inh, NPSR antag, PNC assembly inh)
O=S(=O)(Cc1ccccc1)N1CCCCC1	HPGD inh 32µM
Cc1cccc(NC(=S)NNC(=S)NCc2ccccc2)c1	ALDH1A1 inh 1.58µM, HPGD inh inconclusive
COCC(=O)NCc1ccc2c(c1)cc(C)n2C	HPGD inh 25µM, PNC assembly inh -113 (no result: IMPase inh)
COc1ccc(/C=N/NC(=O)COc2ccccc2-c2ccccc2)cc1	NPSR antag inconclusive, PNC assembly inh -115
CSc1ccccc1C(=O)NCc1ccccc1C	none (no result: IMPase inh, HPGD inh, PNC assembly inh)
CSc1ccccc1C(=O)NCCSc1ccccc1	HPGD inh 15.8µM
C[C@@](N)(Cc1ccc(O)cc1)C(=O)O	none (no result: NPSR antag, PNC assembly inh)
CCOC(=O)N1CCN(C(=O)c2ccc(CSc3ccc(Cl)cc3)cc2)CC1	none (no result: IMPase inh, HPGD inh, PNC assembly inh)
Cc1cc(Nc2cccc(Cl)c2)nc(NCc2ccccc2)n1	NPSR antag inconclusive, PNC assembly inh -94 (no result: IMPase inh)
COc1ccc(C2C3=C(CC(C)(C)CC3=O)Oc3ncn(CCCn4ccnc4)c(=N)c32)cc1 (configuration not stated)	none
COc1ccccc1CN(Cc1nc2ccccc2c(=O)[nH]1)C(=O)Nc1ccccc1C	ALDH1A1 inh inconclusive, PNC assembly inh -114.9
O=C(c1ccco1)N(Cc1cc2ccccc2[nH]c1=O)C1CCCCC1	ALDH1A1 inh inconclusive, PNC assembly inh inconclusive
O=c1[nH]c(CSc2nc(-c3ccc(F)cc3)cs2)nc2ccccc12	PNC assembly inh -116 (no result: IMPase inh)
CCOC(=O)c1c(-c2ccc(C)o2)csc1NC(=O)CSc1nnnn1-c1ccccc1	ALDH1A1 inh 1.6µM, HPGD inh 11µM, NPSR antag inconclusive
CCN1CCN(c2nc(Nc3cccc(C)c3)nc(N)c2[N+](=O)[O-])CC1	none (no result: IMPase inh)
CCc1cccc(C)c1NC(=O)COC(=O)C(NS(=O)(=O)c1ccc(Cl)cc1)C(C)O (configuration not stated)	PNC assembly inh inconclusive (no result: IMPase inh)
CCOC(=O)C1=C(O)C(=O)N(Cc2ccccc2)CC1	none (no result: IMPase inh, HPGD inh, PNC assembly inh)
COc1ccc(CSc2nncn2C)cc1[N+](=O)[O-]	ALDH1A1 inh 20µM (no result: IMPase inh)
